Screening data (PubChem)
GDH-TPI counter – inhibits GDH-TPI coupling enzymes, artifact for Mtb FBA screen; 360,000 tested, 1.2% active; inhibition, % at 4.8 µM; GDH-TPI coupled enzyme counterscreen, NADH absorbance; in the data active = inhibition above about 30%;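 note: 0% = DMSO wells and 100% = wells lacking the enzyme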
Y pestis TopoI – inhibitors of Yersinia pestis topoisomerase I | Y. pestis Topo-I cleavage product accumulation, plate reader | 360,000 tested, 0.064% active | activity, % at 10 µM; in the data active = activity above about 50%, passing the limit was not always enough
TcdB GH inh – TcdB glycohydrolase inhibition | P18177 | TcdB glycohydrolase enzymatic assay, plate reader | inhibition, % at 9.99 µM | 350,000 tested, 0.24% active | AID 652162; in the data active = inhibition above about 10%
PrPC surface inh – cell surface PrPC inhibition, primary TR-FRET screen; 370,000 tested, 0.43% active; TR-FRET read-out; P04156; inhibition, % at 13.8 µM; in the data active = inhibition above about 24%; note: 0% = median of the test wells and 100% = reference compound wells
FBA Mtb inh – inhibits M. tuberculosis FBA enzyme; P9WQA3; purified M. tuberculosis FBA, fluorescence read-out; inhibition, % at 1 µM; 360,000 tested, 2.3% active; AID 588726; in the data active = inhibition above about 27%;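 note: 0% = vehicle and 100% = reference inhibitor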
Target sequence (P9WQA3 whole entry, looked up): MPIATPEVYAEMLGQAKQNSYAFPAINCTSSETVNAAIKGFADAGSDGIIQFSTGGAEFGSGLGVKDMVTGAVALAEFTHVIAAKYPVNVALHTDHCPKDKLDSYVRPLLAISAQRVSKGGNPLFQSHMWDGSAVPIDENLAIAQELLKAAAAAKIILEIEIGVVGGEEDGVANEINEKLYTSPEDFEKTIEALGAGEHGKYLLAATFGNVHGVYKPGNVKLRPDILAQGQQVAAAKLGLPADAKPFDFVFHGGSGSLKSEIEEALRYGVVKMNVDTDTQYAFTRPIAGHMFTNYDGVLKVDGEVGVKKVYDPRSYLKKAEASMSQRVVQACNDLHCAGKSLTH
The depositor's hits bear a star; x = no result given; + = active, no number. Shown are actives, neighbours in structure and some others; about 3.2% of the full set was active somewhere.

SMILES	GDH-TPI counter	Y pestis TopoI	TcdB GH inh	PrPC surface inh	FBA Mtb inh
COc1cccc2sc(N(CCN(C)C)C(=O)/C=C/c3cccs3)nc12	32.3*	3.5	0.3	-3.0	1.4
O=C(NC(=S)NNC(=O)c1ccccc1F)c1cccnc1	4.4	1.2	14.8*	-7.7	1.1
Cc1noc(C)c1S(=O)(=O)N(C)C[C@@H]1Oc2ccc(NC(=O)Nc3ccc(F)cc3)cc2CC(=O)N([C@H](C)CO)C[C@@H]1C	x	x	-0.4	x	x
O=c1[nH]cccc1-c1nc2ccccc2n1Cc1ccc(F)cc1	13.9	-0.7	0.4	1.1	172.5*
CCC(=O)Nc1ccc(NC(=S)NC(=O)/C=C/c2ccco2)cc1	47.5*	-5.0	1.1	-6.8	-2.6
CN1CCN(Cc2c(O)ccc3cc(-c4ccccn4)c(=O)oc23)CC1	10.8	4.8	0.6	-7.8	+
CC(C)C#Cc1cnc2c(c1)C(=O)N([C@H](C)CO)C[C@@H](C)[C@H](CN(C)Cc1cccc(F)c1)O2	x	x	0.5	x	x
COc1cc(/C=C/c2cc(OC(C)=O)c3ccccc3n2)c(OC(C)=O)c([N+](=O)[O-])c1	36.8*	8.7	x	1.8	-2.8
COC(=O)CNC(=O)COC(=O)c1ccc(OC)c([N+](=O)[O-])c1	8.3	1.9	0.7	1.3	-1.3
CN1CCN(c2nc3ccccc3nc2C(C#N)S(=O)(=O)c2ccccc2)CC1 (stereo unspecified)	x	x	2.3	-6.5	x
O=C(Nc1ccncc1)c1ccc(-c2ccccc2)cc1	0.9	9.3	10.7*	22.8	2.5
CCOCCCNC(=O)/C(C#N)=C/c1ccc([N+](=O)[O-])o1	46.3*	0.9	0.6	-11.5	1.1
CCCCCCCN1C(N(C)C)=NC[C@@H]1Cc1ccccc1	0.4	11.1	13.2*	6.4	-0.1
CC(=O)OC(C)(C)/C=C/C(=O)[C@](C)(O)C1[C@H](O)C[C@@]2(C)C3CC=C4C(C=C(O[C@@H]5O[C@H](CO)[C@@H](O)[C@H](O)[C@H]5O)C(=O)C4(C)C)[C@]3(C)C(=O)C[C@]12C (stereo partly specified)	11.8	13.3	1.2	7.2	2.1
O=C(COc1ccc(/C=N/NC(=O)c2ccccc2O)cc1)Nc1ccc([N+](=O)[O-])cc1	37.8*	-1.6	1.0	1.4	0.0
COc1ccc(-c2c(C)c3cc(O)ccc3oc2=O)cc1	15.5	-6.6	0.4	-18.2	0.7
C[C@H](CO)N1C[C@H](C)[C@@H](CN(C)Cc2ccc3c(c2)OCO3)OCCCC[C@H](C)Oc2ccc(NC(=O)C3CCCCC3)cc2C1=O	x	x	0.3	x	x
CCN(CC)CCN1C(=O)c2ccccc2NC1c1ccc(N(C)C)cc1 (stereo unspecified)	0.0	-5.8	x	-5.4	13.2
COCC(=O)N(C)C[C@H]1Oc2ncc(-c3ccccc3C)cc2C(=O)N([C@H](C)CO)C[C@@H]1C	x	x	0.2	x	x
C=CCn1c(=O)c2c(nc3n2CCN3c2cccc(Cl)c2C)n(C)c1=O	10.8	6.9	x	2.7	-0.5
COCCn1c(-c2ccc(SC)cc2)nc2c1c(=O)[nH]c(=O)n2CC(C)C	21.4	17.8	1.0	-8.3	+
COC(=O)c1cc(Cl)ccc1NCC(N)c1ccccc1 (stereo unspecified)	x	x	0.2	6.0	114.7*
Cn1c(=O)c2cc(NC(=O)CCc3ccccc3)ccc2n1Cc1cccc(C(F)(F)F)c1	15.2	21.9	0.9	10.7	127.1*
CN(Cc1ccccc1F)Cc1cc(=O)oc2cc(O)c(Cl)cc12	6.7	9.4	-1.6	-2.8	+
COc1cc2sc3cc(NCCCN4CCOCC4)ccc3c(=O)c2cc1OC	23.8	6.5	1.8	-6.8	34.3*
SMILES	GDH-TPI counter	Y pestis TopoI	TcdB GH inh	PrPC surface inh	FBA Mtb inh
c1ccc(CSc2nccc(-c3ccco3)n2)cc1	13.1	21.7	1.8	5.9	-0.4
C[C@@H]1CN([C@@H](C)CO)C(=O)c2cc(NS(=O)(=O)c3ccc(F)cc3)ccc2O[C@H]1CN(C)C(=O)Nc1ccc(F)cc1	x	x	-0.8	x	x
CCC(=O)Nc1ccc2oc(-c3cccc(C)c3)nc2c1	4.6	19.0	x	3.2	139.2*
CCn1c2ccc(C)cc2c2nnc(SCCN3CCOCC3)nc21	26.8	9.7	0.9	-6.5	-2.9
Cc1c(Cc2ccccc2)c(=O)oc2cc(OCC(=O)N3CCC(C(=O)O)CC3)ccc12	32.4*	6.3	0.1	-7.0	148.2*
CCN1C(=O)CSc2ccc(C(=O)NCc3ccccc3)cc21	-1.7	-3.8	-0.4	1.6	3.2
CCCCc1cc(=O)oc2cc(OCC(=O)NCC3CCC(C(=O)O)CC3)ccc12 (stereo unspecified)	10.8	7.9	-0.3	0.3	21.4
CCc1nnc(N/N=C/c2cc(Br)c(O)cc2O)n1N	24.3	-9.7	-13.2	-2.4	-1.7
Oc1ccc(/C=N/N=C/c2ccc(O)c(O)c2)cc1O	43.1*	-14.6	6.4	3.9	0.1
O=C(N/N=C/C=C/c1ccccc1)c1cccc(Br)c1	65.0*	9.0	-1.3	-5.5	-5.5
CCN1CCN(CCCNC(=O)c2ccc3c(c2)N(Cc2ccccc2)CCS3)CC1	-2.6	0.8	1.4	3.1	170.5*
COc1ccc2[nH]c3c(Cl)ncnc3c2c1	5.5	-6.8	1.4	1.2	2.4
O=C(NCc1ccccc1)C1Cc2c(-c3cccc(F)c3)ccnc2O1 (stereo unspecified)	-5.4	8.3	11.3*	9.7	-1.7
COc1ccccc1-c1cc(C(F)(F)F)nc(NCc2ccco2)n1	15.1	9.4	x	3.0	5.1
CCN(CC)CCNc1cccc2sc3ccccc3c(=O)c12	13.3	-5.3	2.5	-13.3	-1.2
N#Cc1c(-c2cccc(Br)c2)cc(-c2cccnc2)nc1N	15.9	0.4	x	2.3	131.2*
O=C(C[C@@H]1C[C@H]2c3cc(NC(=O)c4ccc5c(c4)OCO5)ccc3O[C@H]2[C@H](CO)O1)NCc1cccc(F)c1	x	x	18.1*	x	x
COc1ccc(-c2cc3ccc(OCC(C)=O)cc3oc2=O)cc1	14.8	4.9	2.0	1.4	154.8*
COc1ccc(/C=N/Nc2nn3cnnc3c3ccccc23)cc1	34.6*	7.4	0.0	-3.5	-3.0
O=c1[nH]ncc(N/N=C\c2cccs2)c1Cl	35.9*	-1.9	-2.3	-21.2	-4.2
C[C@@H]1CN([C@@H](C)CO)C(=O)c2cc(NC(=O)CCC(F)(F)F)ccc2O[C@H]1CN(C)Cc1ccc(C(=O)O)cc1	x	x	0.5	x	x
C[C@H](CO)N1C[C@H](C)[C@H](CN(C)CC2CCCCC2)OCCCC[C@H](C)Oc2ccc(NS(=O)(=O)c3cn(C)cn3)cc2C1=O	x	x	-0.9	x	x
COCCNC(=O)/C(C#N)=C\c1ccc(CNC(=O)C(=O)Nc2ccc(C)c(C)c2)o1	21.7	7.3	-3.4	5.8	-0.7
C[C@H](CO)N1C[C@H](C)[C@H](CN(C)Cc2ccc3c(c2)OCO3)Oc2ncc(C#Cc3ccccc3)cc2C1=O	x	x	0.7	x	x
COc1cc(C(=O)N/N=C/c2cn(Cc3ccccc3)c3ccccc23)ccc1O	37.1*	-4.4	1.9	12.5	-0.7
Cn1cc(-c2nnc(-c3ccccc3)o2)c2ccccc21	15.0	5.8	x	0.0	172.9*
Cc1cc(C(=O)N/N=C/C=C/c2ccccc2)c(C)o1	31.8*	3.2	1.1	0.1	-1.7
CC(=O)N(C)c1ccc(N=Nc2ccc3ncccc3c2)cc1	56.4*	-10.4	-7.1	-50.3	3.9
COc1ccc(-c2oc3cccnc3c2C#CCO)cc1	31.9*	20.4	x	x	+
